Bioassay records from PubChem BioAssay.
Lassa entry inh – Lassa virus entry inhibition | Lassa virus pseudotype entry inhibition, cell reporter | Potency, µM (titrated, usually from 37.9 µM), for the others: top-dose activity change, negative = inhibition, most hits filed as inhibitors | AID 540256 | actives 1.2% (n = 300,000); calls by dose curve; tested in HEK293 cells; note: potency is the fitted concentration of half-maximal effect; % is set by controls: 0 for no effect and ±100 for the full control effect; nearly all actives have a fitted effect of over 50% in size
Cycloheximide cs – counter-screen hit for Shiga toxin inhibitors, cycloheximide; actives 12% (n = 300,000); AID 2314; cell reporter, cycloheximide protein synthesis inhibition counterscreen; max response, %; in the data active = max response mostly above about 13%, no sharp cut-off; inactive = mostly below about 14%; note: read at 38.3 µM for the half of the compounds with a filed dose; 0% is about no effect
Pf growth 96h – inhibits malaria parasite growth, 96 h; actives 6.9% (n = 320,000); AID 504834; P. falciparum luciferase reporter growth, 96 h; Potency, µM (doses to about 28.7 µM), for inactives: at the highest dose activity change, negative = inhibition, actives largely listed as inhibitors; note: potency is the fitted concentration of half-maximal effect; % is set by controls: 0 for no effect and ±100 for the full control effect
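Cell-based qHTS: luciferase-tagged P. falciparum in erythrocytes (2% hematocrit, 0.05% parasitemia final) incubated with compounds for 96 hours, 37 C, 5% CO2; luciferase detection reagent then added and luminescence measured.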
Marburg entry inh – inhibitors of Marburg virus binding or cell entry; AID 540276; Potency, µM (doses to about 37.8 µM), inactives show at the highest dose activity change, negative = inhibition, most hits filed as inhibitors; Marburg virus pseudotyped entry inhibition, cell reporter; actives 1.8% (n = 300,000); calls by dose curve; tested in HEK293 cells; note: potency is the fitted concentration of half-maximal effect; % is set by controls: 0 for no effect and ±100 for the full control effect
Pf growth 48h – inhibits P. falciparum growth in the first generation, 48 h; P. falciparum luciferase growth in erythrocytes, 48 h; Potency, µM (top dose mostly 28.7 µM), without a hit: at the top dose activity change, negative = inhibition, most hits filed as inhibitors; actives 5.9% (n = 310,000); note: potency is the fitted concentration of half-maximal effect; % is set by controls: 0 for no effect and ±100 for the full control effect
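First compound was added to culture medium, then infected red cells at 0.1% parasitemia and 2% hematocrit (final). After incubation at 37 C under 5% CO2, luciferase detection reagent was dispensed and light output recorded.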
Shiga inhibitor – blocks Shiga toxin action in Vero cells. Vero cells, Shiga toxin protein synthesis inhibition reporter. inhibition, % at 38.7 µM. actives 9.2% (n = 290,000). AID 2315; in the data active = inhibition mostly above about 28%, no sharp cut-off; inactive = mostly below about 43%; note: 0% is about no effect
Active calls of the source: *; i = inactive; ? = inconclusive; . = no result given; [ ] = another dose, or the depositor's remark. Shown are actives, neighbours in structure and some others; about 19% of the full set was active somewhere. Unless noted, calls come from the whole dose curve; as a rule, active = well fitted inhibition curve with a large enough effect; inconclusive = small, poorly fitted or top-dose-only effect, or another doubt; inactive = no such curve, though single readings can be large or run the other way.

SMILES | Lassa entry inh | Cycloheximide cs | Pf growth 96h | Marburg entry inh | Pf growth 48h | Shiga inhibitor
COc1ccccc1NC(=O)c1c(C)nc2ccccc2c1C(=O)O | 9% | 1 | 4% | 8%[46.1 µM] | 0% | 6
CCOc1ccc(NC(=S)NCCCc2ccccc2)cc1 | -5% | -1 | 0% | 2%[46.1 µM] | -15% | 19
CCOC(=O)C1CCCN(C(=O)c2ccc3oc(Cc4ccccc4)nc3c2)C1 (stereo not given) | . | 48* | 16% | . | -5% | 76*
CCNC(=S)Nc1c(C)n(C)n(-c2ccccc2)c1=O | . | -1 | 29% | . | 47% | -2
Cc1csc2nc(O)c(C(=O)NCCCc3ccccc3)c(=O)n12 | -14% | . | 48% | ? | -1% | .
CCCCn1c(N)c(N(CCC(C)C)C(=O)CCCc2nc3ccccc3s2)c(=O)[nH]c1=O | . | 7 | 15µM* | . | -6% | -10
O=C(Nc1ccc(Cl)cn1)c1ccccc1[N+](=O)[O-] | -24% | 18* | ? | -30%[46.1 µM] | 45% | 45
Cc1c(CC(=O)NCC(C)C)c(=O)oc2cc3c(cc12)CCC(C)(C)O3 | -3%[46.1 µM] | 23* | 6% | 3%[46.1 µM] | ? | 41*
Cc1ccc2cc3c(N)c(C(=O)N4CC(=O)Nc5ccccc54)sc3nc2c1 | . | 4 | 33% | . | -7% | 3
Cc1ccc(NC(=O)COc2ccccc2C=O)cc1Cl | ? | 26* | 18% | ? | 187% | 29
O=C(NNC(=S)NC1CCCCC1)c1cccs1 | 5% | 11 | 6% | 1% | 63% | 21
CCO[C@@H]1OC(C(=O)N2CCOCC2)=C[C@H](C2CC2)[C@H]1CCCO | . | -2 | 26% | . | 35% | 14
CC(C)[C@H]1COC(c2cccc([N+](=O)[O-])c2)=N1 | . | 14 | . | . | . | i
O=C(C1CCC1)N1CCc2cc(S(=O)(=O)NCCN3CCN(c4ccccc4F)CC3)ccc21 | 16µM* | -1 | 0% | 13µM* | ? | -14
COC(=O)CC1(CC(=O)OC)C(=O)N(c2ccccc2)C(=O)N(c2ccccc2)C1=O | 23% | -4 | 30% | 19% | 54% | -2
CC(=O)c1c(C)[nH]c(C(=O)CSc2ccc(F)cc2)c1C | ? | 49* | 117% | ? | 91% | 98*
CCOc1ccc(NC(=O)C(C)SC(N)=O)cc1 (stereo not given) | 0% | -3 | ? | 10% | 30% | -3
COCCCN=C(c1ccco1)n1c(=S)nc(-c2ccco2)n(CCCOC)c1=S | 1% | 28* | 27% | 1% | 5% | 62*
O=C(/C=C/c1ccc(-c2ccccc2[N+](=O)[O-])o1)c1ccc(F)cc1 | 0% | 43* | 6% | -5% | 7% | 64*
CCc1nnc(NC(=O)c2ccc(S(=O)(=O)N3CCOCC3)cc2)s1 | . | -4 | ? | . | -8% | -3
S=C(NCc1cccs1)Nc1ccccc1 | -1% | -1 | -9% | -8% | 16% | 5
Cc1nn(-c2ccccc2)c(C)c1C(=O)OCC(=O)Nc1ccccc1C(F)(F)F | . | . | ? | . | 17% | .
CC(=O)OC1CCC2(/C=N/O)C(=CCC3C4CCC(=O)C4(C)CCC32)C1 (stereo not given) | . | 0 | 8% | . | 4% | .
CCOC(=O)c1c(NC(=O)C2CCCCC2)sc2c1CCN(CC)C2 | . | -1 | -14% | . | ? | 5
CCc1ccc(CN(C)C(=O)CCc2nnc(COc3ccccc3)o2)cc1 | . | 30* | ? | . | -14% | 81*
SMILES | Lassa entry inh | Cycloheximide cs | Pf growth 96h | Marburg entry inh | Pf growth 48h | Shiga inhibitor
Nc1ncc(Br)cc1S(=O)(=O)NCCC(=O)N1CCN(c2ccccc2)CC1 | . | -6 | 34% | . | 6.6µM* | -9
O=c1[nH]cnc2c1ncn2[C@@H]1C[C@@H](O)[C@H](CO)O1 | . | 7 | -1% | . | 33% | 11
COc1ccccc1NC(=O)c1ccccc1SC | 12% | -1 | ? | ? | 7% | -9
CSc1ccc(/C=N/N2CCN(Cc3ccccc3)CC2)cc1 | -1%[46.1 µM] | 30* | 4% | -13% | 20% | 49*
C#CCOCCOCCOCCNc1nc(N2CCN(C(=O)CCCCCCCCCCNC(=O)[C@H](CO)n3cc(CCCSC)nn3)CC2)nc(N2CCN(C(=O)CCCCCCCCCCNC(=O)[C@H](CO)n3cc(CCCSC)nn3)CC2)n1 | . | . | 0.1µM* | . | 0.29µM* | .
CC(=O)Nc1c(C(=O)O)oc2ccccc12 | -5% | 24* | -24% | 15% | 97% | 41
CCc1ccc(C2c3[nH]c4ccccc4c3CCN2C(=O)c2cc[n+]([O-])cc2)cc1 (stereo not given) | . | -2 | -1% | . | ? | 26
Cc1cccc(NC(=O)Nc2ccc(Br)cc2)n1 | ? | 29* | 1% | ? | 106% | 59*
O=C(CCc1ccccc1)NC(=S)Nc1cc(C(F)(F)F)ccc1N1CCOCC1 | -8% | -2 | 8.3µM* | -17% | ? | 35
CC(=O)/C(=C\N(C)C)Sc1ccc(C)cc1 | -2% | -3 | 17% | 6%[46.1 µM] | 5% | -12
Cc1ccccc1NC(=O)CCCN1C(=O)C2CC=CCC2C1=O (stereo not given) | . | -4 | 31% | . | 2% | -4
COc1cccc(C(=O)Nc2nc3c(c(=O)[nH]2)CCCC3)c1 | ? | 20* | -1% | ? | . | 18
CCN1C(=O)[C@@H]2[C@H]3[C@H](O)[C@H](O)CC(=NOC[C@@H](C)[C@H](OCc4ccccc4)C(C)C)[C@@H]3CC[C@H]2C1=O | 13%[14.3 µM] | . | . | 1%[14.2 µM] | . | .
Cc1ccc(C)c(C(=O)CN2C3=NCCCN3c3ccccc32)c1 | 11% | -4 | 9.3µM* | ? | 7.4µM* | -24
CCC(C(=O)Nc1ccc2c(c1)OCCO2)n1c(=O)[nH]c2ccccc2c1=O (stereo not given) | 22%[46.1 µM] | 73* | 114% | 15%[46.1 µM] | 57% | 88*
COc1ccc(OCC2CN(Cc3ccccc3)S(=O)(=O)CCO2)cc1 (stereo not given) | -1%[46.1 µM] | . | . | . | . | .
Cc1cc(C)c(C)c(SCC(=O)Nc2oc(C)c3c(C)n[nH]c(=O)c23)c1C | ? | . | -8% | 6% | ? | .
CC(=O)N1c2ccc(S(=O)(=O)N3CCCC(C(=O)N4CCCC(C)C4)C3)cc2CC1C (stereo not given) | 3%[46.1 µM] | 5 | ? | -18%[46.1 µM] | ? | -4
Cc1ccccc1OCC(=O)Nc1ccc2c(c1)OCO2 | . | 32* | . | -1% | 49% | 157*
Cc1c(NC(=O)CCc2ccccc2)cccc1[N+](=O)[O-] | -10% | 5 | -79% | 6%[46.1 µM] | 11% | 16
CCOC(=O)c1ccc(NC(=O)C2=C(C)Nc3nc(SCc4ccc(Cl)cc4)nn3C2c2ccc(OC)cc2)cc1 (stereo not given) | -14%[46.1 µM] | . | . | 0%[46.1 µM] | . | .
Cc1cc(NC(=O)CCc2ccccc2)c([N+](=O)[O-])cc1C | ? | 36* | 0% | ? | 32% | -2
CCc1[nH]nc2c1C(c1ccsc1)C(C#N)=C(N)O2 (stereo not given) | -15% | -3 | 10µM* | ? | 4% | 1
Cc1cccc(/C(N)=N/OC(=O)c2cccc3ccccc23)c1 | . | 21* | 0% | . | -73% | 59*
COc1cc(Cl)c(C)cc1NC(=O)c1cc(S(=O)(=O)N(C)C)ccc1N1CCCC1 | ? | -2 | 2.3µM* | ? | 4.7µM* | -9
CC(=O)CSc1nnc(-c2ccc3c(c2)OCO3)o1 | ? | 20* | ? | ? | 273% | 36*
